# From PubChem BioAssay
# For part of these data: Results with a measured potency or affinity are listed apart. Active and inactive are the calls of the source.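 How the source made its calls, unless noted: active means fitted half-maximal concentration within the tested range, moderate curve steepness, significant signal drop, and little compound fluorescence or bead-linkage interference; inactive means the rest.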
# What was measured:
# [1] = target: Cell division control protein 42 homolog (Homo sapiens) (UniProt P60953); experiment: inhibition of fluorescent GTP binding to constitutively active Cdc42 – biochemical, multiplex bead flow cytometry, Bodipy-FL-GTP, dose response (AID 1333;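 active means fitted half-maximal concentration within the tested dose range, moderate curve steepness, a statistically real signal drop, and little compound fluorescence or tag-binding interference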)
# Cell division control protein 42 homolog (Homo sapiens), sequence (P60953 whole entry, looked up): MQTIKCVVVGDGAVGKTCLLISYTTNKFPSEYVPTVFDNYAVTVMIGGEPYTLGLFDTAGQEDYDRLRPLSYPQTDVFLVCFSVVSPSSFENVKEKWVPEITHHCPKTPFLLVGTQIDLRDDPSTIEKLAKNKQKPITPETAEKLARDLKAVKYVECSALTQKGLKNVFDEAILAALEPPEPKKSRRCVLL
# [2] = target: Cell division control protein 42 homolog (Homo sapiens) (UniProt P60953); experiment: inhibition of fluorescent GTP binding to wildtype Cdc42 – biochemical, multiplex bead flow cytometry, Bodipy-FL-GTP, dose response (AID 1334); settings: bead-based flow cytometry, Bodipy-FL-GTP binding to GST-Cdc42; at 100 µM (top of the series) unless noted
# [3] = target: GTPase HRas (Homo sapiens) (UniProt P01112); experiment: Ras wt fluorescent GTP loading blockade – biochemical, wildtype, multiplex bead flow cytometry, dose response (AID 1335;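 active means fitted half-maximal concentration within 10 nM to 100 µM, steepness 0.5 to 2, significant signal drop, low assay interference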); settings: bead-based flow cytometry, Bodipy-GTP binding to GST-Ras; at 100 µM (top of the series) unless noted
# GTPase HRas (Homo sapiens), sequence (P01112 whole entry, looked up): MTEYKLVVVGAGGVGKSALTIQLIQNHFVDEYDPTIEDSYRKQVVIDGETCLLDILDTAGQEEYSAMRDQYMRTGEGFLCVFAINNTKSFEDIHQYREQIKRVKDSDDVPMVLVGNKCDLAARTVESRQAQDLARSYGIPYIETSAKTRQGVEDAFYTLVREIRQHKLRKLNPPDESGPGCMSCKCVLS
# [4] = test system: Ras-related protein Rab-7a (dog), GTP binding; experiment: blockers of fluorescent GTP binding to Rab7 – biochemical, wildtype, multiplex bead flow cytometry, dose response (AID 1336; call rule not given here)
# [5] = target: Ras-related C3 botulinum toxin substrate 1 (Homo sapiens) (UniProt P63000); experiment: inhibition of wildtype Rac1 nucleotide loading – biochemical, multiplex bead flow cytometry, dose response (AID 1340;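 active means dose curve with midpoint inside tested range, moderate steepness, plateau gap beyond fit error, low compound glow and bead-link interference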); settings: GST-Rac1 beads, Bodipy-FL-GTP binding; at 100 µM (top of the series) unless noted
# [6] = target: GTPase HRas (Homo sapiens) (UniProt P01112); experiment: blockade of GTP loading onto mutant Ras – biochemical, activated mutant, multiplex bead flow cytometry, dose response (AID 1341;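 active means dose-response curve with midpoint inside the tested range, moderate steepness, significant amplitude and little compound fluorescence or bead-attachment interference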;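 further: GST-tagged constitutively activated Ras mutant immobilized on beads and multiplexed with other GTPases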)
Structure (SMILES),outcome [1],"fluorescence, percent of control (lower = inhibition) [2]","GTP binding, percent of control [3]",outcome [4],"GTP binding signal, raw median fluorescence (lower = inhibition) (MCF (arbitrary fluorescence units)) [5]",outcome [6]
COc1ccc(NC(=O)CSc2ccc3nnc(-c4cccnc4)n3n2)c(OC)c1,inactive,37.4%,72.3%,inactive,165,inactive
CCOC(=O)c1cnc(SCc2ccc(C)cc2)nc1N,inactive,32%,82.3%,inactive,238,inactive
Nc1ccc2c(c1)C(=O)C(=O)c1ccccc1-2,inactive,22.1%,57.5%,inactive,73.8,inactive
OCCC1CN(Cc2ccccc2O)CCN1CCc1ccccc1 (stereo unspecified),inactive,34.2%,82.7%,inactive,255,inactive
O=C(CNC(=O)c1ccco1)OCN1C(=O)c2ccccc2C1=O,inactive,52%,66.1%,inactive,220,inactive
Cc1cc(C(=O)NC(=S)Nc2cccc(C(=O)O)c2C)ccc1[N+](=O)[O-],inactive,37.3%,85.8%,inactive,272,inactive
CN(Cc1ccccc1)c1ccc([N+](=O)[O-])cc1C(=O)O,inactive,41%,87.3%,inactive,276,inactive
CN1CCN(c2ccccc2NC(=O)c2ccc(-c3cccc([N+](=O)[O-])c3)o2)CC1,inactive,40.2%,93.9%,inactive,308,inactive
COc1ccc(-c2cc(C(F)(F)F)n3nc(C(=O)O)cc3n2)cc1OC,inactive,30.7%,67.7%,inactive,140,inactive
COc1ccc2oc(COc3ccccc3)c(C(=O)O)c2c1,inactive,59.6%,87.3%,inactive,29.6,inactive
CCOC(=O)Cn1nnnc1C(CC)N(Cc1cccs1)Cc1cc2cc(C)ccc2[nH]c1=O (stereo unspecified),inactive,96.4%,186%,inactive,194,inactive
O=C(O)c1cc([N+](=O)[O-])ccc1NCc1ccccc1Cl,inactive,96.9%,112%,inactive,84.1,inactive
COc1ccc(/C=C(/C#N)C(=O)Nc2ccc(O)cc2)cc1C(=O)O,inactive,29.4%,74.4%,inactive,177,inactive
Cc1ccccc1NC(=O)CN1C(=O)S/C(=C\c2ccc(-c3cc(C(=O)O)ccc3C)o2)C1=O,inactive,30.5%,77.4%,inactive,258,inactive
CC(C)NC(=S)N=Nc1c(O)[nH]c2ccc([N+](=O)[O-])cc12,inactive,29.1%,67.1%,inactive,128,inactive
Cc1ccc(N=Nc2c(N)[nH]n3c(=O)cc(C)nc23)cc1,inactive,48.4%,61%,inactive,0,inactive
CCOc1ccc(-n2nc3c(=S)[nH]nc(C)c3c2C)cc1,inactive,53.6%,66.6%,inactive,0,inactive
COc1ccc(CC(=O)c2ccccc2C(=O)O)cc1,inactive,153%,143%,inactive,368,inactive
N=C1/C(=C\c2ccc(SCc3ccco3)o2)C(=O)N=C2SC=NN12,inactive,64.2%,108%,inactive,112,inactive

Structure (SMILES),outcome [1],"fluorescence, percent of control (lower = inhibition) [2]","GTP binding, percent of control [3]",outcome [4],"GTP binding signal, raw median fluorescence (lower = inhibition) (MCF (arbitrary fluorescence units)) [5]",outcome [6]
Cc1cc([N+](=O)[O-])ccc1N=Nc1c(N)[nH]n(-c2ccccc2)c1=O,inactive,38.4%,85%,inactive,225,inactive
Nc1nn2c(-c3ccccc3)cc(=O)[nH]c2c1N=Nc1ccc(O)cc1,inactive,33.3%,75.4%,inactive,188,inactive
COc1cccc2cc(-c3ccnc(=S)[nH]3)oc12,inactive,33.3%,70.7%,inactive,140,inactive
O=C(O)c1c(C(F)(F)F)ccnc1SCc1ccccc1,inactive,62%,228%,inactive,55.9,inactive
Cc1ccccc1COc1c(C)cccc1C(=O)O,inactive,59.9%,209%,inactive,56.3,inactive
Cc1nnc2ccc(-c3ccc(NC(=O)c4ccco4)cc3)nn12,inactive,69.8%,109%,inactive,215,inactive
COc1ccc(C2(CNC(=O)C(c3ccccc3)c3ccccc3)CCOCC2)cc1OC,inactive,34%,80.6%,inactive,276,inactive
CCCNC(=O)C(=O)NCc1ccccn1,inactive,41.2%,91.1%,inactive,323,inactive
Nc1nonc1C(=O)NCCN=Cc1cc(Cc2ccccc2)cc(Br)c1O,inactive,55.5%,59%,inactive,192,inactive
COc1cc2c(cc1OC)-c1cc(NCc3ccccn3)nc(=O)n1CC2,inactive,30.7%,68.3%,inactive,182,inactive
Cc1nc(N/N=C/c2ccc(O)cc2)c2cnn(-c3ccccc3)c2n1,inactive,30.2%,73.5%,inactive,191,inactive
COc1cc(N2CCCC2)c(OC)cc1/C=c1/sc2nc3ccccc3n2c1=O,inactive,76%,82%,inactive,195,inactive
O=S(=O)(Nc1ncn[nH]1)c1ccc2ccccc2c1,inactive,62.3%,70.5%,inactive,224,inactive
O=S(=O)(Cc1ccc(Cl)cc1)c1ccccc1-c1nnc(-c2ccccc2)o1,inactive,104%,196%,inactive,207,inactive
Cc1ccc(-c2csc3nc4c5ccccc5c(NCCCN(C)C)nn4c(=O)c23)cc1,inactive,61.7%,96.5%,inactive,192,inactive
COc1ccc(-c2csc(NC(=S)NC(=O)c3cccs3)n2)cc1OC,inactive,36.6%,78.1%,inactive,176,inactive
O=C1/C(=C/c2ccc(N3CCOCC3)o2)SC(=Nc2ccccc2)N1CCc1c[nH]c2ccccc12,inactive,104%,114%,inactive,242,inactive
Cc1nn2c(N)csc2nc1=O,inactive,56.9%,67.8%,inactive,94.3,inactive
COc1ccc(CCNC(=O)C2CCCN2C(=O)NC2CCCCC2)cc1OC (stereo unspecified),inactive,50.7%,180%,inactive,184,inactive

Structure (SMILES),outcome [1],"fluorescence, percent of control (lower = inhibition) [2]","GTP binding, percent of control [3]",outcome [4],"GTP binding signal, raw median fluorescence (lower = inhibition) (MCF (arbitrary fluorescence units)) [5]",outcome [6]
Cc1cccc(C)c1NC(=O)CSc1ccc([N+](=O)[O-])cn1,inactive,85.9%,97.1%,inactive,246,inactive
Cc1ccc(OCCSc2nc3ccccc3n2CC(=O)O)c(C)c1,inactive,55.9%,85%,inactive,29.2,inactive
Cc1cc(NC(=O)/C(C#N)=C/c2ccc(-c3ccc(SC(F)F)cc3)o2)n(-c2ccccc2)n1,inactive,75.1%,96.7%,inactive,211,inactive
Cc1nn(Cc2ccccc2)c(C)c1NC(=O)CSc1nc2c(c(C(F)(F)F)n1)CCc1ccccc1-2,inactive,33.3%,73.5%,inactive,175,inactive
O=[N+]([O-])c1cccc(S(=O)(=O)N2CCCC2)c1,inactive,52.4%,63.8%,inactive,205,inactive
c1ccc(CN2CCN(CCOCCOc3cccc4ccccc34)CC2)cc1,inactive,28.9%,79%,inactive,234,inactive
O=C(Nc1ccc2nc(-c3cccs3)[nH]c2c1)c1cccs1,inactive,30.4%,68.4%,inactive,184,inactive
Cc1ccc(-c2nnc(-c3ccccc3S(=O)(=O)Cc3ccc(Cl)cc3)o2)cc1,inactive,90.3%,165%,inactive,184,inactive
Cc1cc(NS(=O)(=O)c2ccc(NC(=O)c3cc4c(=O)n5ccccc5nc4s3)cc2)nc(C)n1,inactive,31.9%,77.5%,inactive,166,inactive
O=C(O)C1=C[C@H](c2ccc(Br)cc2)C[C@H](OCc2ccc(CO)cc2)O1,inactive,30.3%,82.5%,inactive,230,inactive
c1ccc(-c2onc3c2CCCC3)cc1,inactive,97.3%,144%,inactive,192,inactive
NC(=O)c1cc2nc(-c3ccco3)cc(C(F)(F)F)n2n1,inactive,29.6%,40.3%,inactive,91.8,inactive
O=C(O)c1cccnc1Oc1ccc2c(c1)OCO2,inactive,76.8%,92%,inactive,55.2,inactive
CCn1c(SCC(=O)O)nnc1-c1cc2c(C)nn(-c3ccccc3)c2s1,inactive,25.1%,64.4%,inactive,128,inactive
COc1cc(N2CCCC2)c(OC)cc1/C=C(/C#N)c1cccc(F)c1,inactive,137%,214%,inactive,210,inactive
Cc1ccccc1CNCc1ccc(C(=O)O)s1,inactive,61.7%,87%,inactive,32.5,inactive
CCN1/C(=C\C=C2\C(=O)N(c3ccccc3)C(=S)N2C)Sc2ccccc21,inactive,35.1%,73.9%,inactive,189,inactive
COc1cccc(NC(=O)CSc2nc3c([nH]c4ccccc43)c(=O)n2C)c1,inactive,42.8%,92.1%,inactive,293,inactive
